USP10 inh = blocks human USP10 ubiquitin-rhodamine cleavage; Q14694; purified USP10, Ub-rhodamine fluorescence, 60 min; inhibition, % at 20 µM; actives 1.1% (n = 47,000)
USP17 inh = blocks human USP17 ubiquitin-rhodamine cleavage. purified USP17, Ub-rhodamine cleavage fluorescence, 3 h. inhibition, % at 50 µM. actives 6.5% (n = 47,000)
USP28 inh = blocks human USP28 ubiquitin-rhodamine cleavage. purified USP28, Ub-rhodamine cleavage fluorescence, 30 min. inhibition, % at 25 µM. actives 3% (n = 47,000)
Target sequence (Q96RU2 whole entry, looked up): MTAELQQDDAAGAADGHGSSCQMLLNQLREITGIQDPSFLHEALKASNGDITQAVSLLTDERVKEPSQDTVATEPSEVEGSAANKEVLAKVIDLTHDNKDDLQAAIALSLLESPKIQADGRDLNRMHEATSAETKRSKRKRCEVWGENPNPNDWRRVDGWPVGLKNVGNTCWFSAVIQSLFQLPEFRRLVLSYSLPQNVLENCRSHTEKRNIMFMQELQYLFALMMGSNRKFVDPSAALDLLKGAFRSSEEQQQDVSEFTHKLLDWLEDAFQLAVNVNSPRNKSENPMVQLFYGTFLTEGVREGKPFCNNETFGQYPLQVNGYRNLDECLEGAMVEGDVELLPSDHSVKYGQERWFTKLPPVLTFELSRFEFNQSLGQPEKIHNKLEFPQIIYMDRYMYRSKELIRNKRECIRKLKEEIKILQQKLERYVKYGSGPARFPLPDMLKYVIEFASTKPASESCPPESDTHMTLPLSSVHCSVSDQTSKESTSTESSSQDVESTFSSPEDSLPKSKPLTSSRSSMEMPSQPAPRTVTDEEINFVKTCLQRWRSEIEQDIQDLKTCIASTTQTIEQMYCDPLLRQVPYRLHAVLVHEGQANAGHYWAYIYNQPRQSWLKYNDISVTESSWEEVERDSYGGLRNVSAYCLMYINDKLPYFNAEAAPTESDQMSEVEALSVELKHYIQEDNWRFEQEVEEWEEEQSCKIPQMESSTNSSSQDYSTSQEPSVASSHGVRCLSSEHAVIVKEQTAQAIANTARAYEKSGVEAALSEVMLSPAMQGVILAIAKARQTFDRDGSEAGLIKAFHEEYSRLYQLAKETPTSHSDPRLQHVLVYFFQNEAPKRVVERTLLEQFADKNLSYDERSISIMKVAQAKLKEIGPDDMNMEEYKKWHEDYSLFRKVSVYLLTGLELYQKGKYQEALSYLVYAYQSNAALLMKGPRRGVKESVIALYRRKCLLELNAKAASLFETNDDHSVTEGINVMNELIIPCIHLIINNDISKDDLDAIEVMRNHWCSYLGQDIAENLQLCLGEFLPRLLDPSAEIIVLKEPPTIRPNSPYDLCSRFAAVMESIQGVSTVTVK
USP8 inh = blocks human USP8 ubiquitin-rhodamine cleavage | P40818 | purified USP8, Ub-rhodamine cleavage fluorescence, 30 min | inhibition, % at 20 µM | actives 4.2% (n = 47,000)
USP30 block = inhibitors of human USP30 deubiquitinase | Q70CQ3 | purified USP30, Ub-rhodamine cleavage fluorescence | inhibition, % at 25 µM | actives 5.3% (n = 47,000) | AID 1645860
Each line names hits and unclear results; the compound was inactive in the other large screens. Only some compounds are listed: those with a hit (about 14% of all), similar ones and a draw of the others. Rule as the data show it: active = inhibition above about 30%; inactive = the rest.

CCn1c(NC(=O)c2cccnc2N2CCCC2)nc2ccccc21	none
CC(Oc1ccc(F)cc1)C(=O)Nc1ccc2nsnc2c1 (configuration not stated)	USP17 inh 34.1, USP8 inh 83.5
O=C(NCc1ccc2c(c1)OCO2)c1cc2occc2c(Nc2ccc(F)cc2)n1	none
Cc1ccc(C(=O)NCc2ccc(C(=O)Nc3ccc(C)c(C)c3)o2)cc1	USP17 inh 54, USP30 block 42
Cc1nc2sc3c(NCC(C)C)ncnc3c2c2c1COC(C)(C)C2	USP17 inh 43
CCC(=O)Nc1ccc(-c2nc(Cn3cc(C)cn3)c(C)o2)cc1	USP28 inh 55
CNc1nccnc1C1CN(S(=O)(=O)c2ccccc2)CCO1 (configuration not stated)	none
Cc1ccc(C)c(NC(=O)Cn2ccc3ccn(C)c3c2=O)c1	USP17 inh 46
Cc1cc(CN2C(=O)NC(C)(c3cc4ccccc4o3)C2=O)no1 (configuration not stated)	none
O=C(CC1C=CCC1)N1CCC(c2ccc(Nc3ccc(F)cn3)cn2)CC1 (configuration not stated)	USP17 inh 32
Fc1ccc(OCCn2c(COc3ccccc3)nc3ccccc32)cc1	none
Cc1nn2c(CNC(=O)c3cc(Cl)ccc3F)c(C)nc2s1	none
N#Cc1c(-c2ccc(Cl)cc2)ccn2nc(-c3ccco3)nc12	USP8 inh 48
O=C(C1CC1)N1CCc2cc(-c3cn4ccccc4n3)ccc21	none
Cc1nn(C)cc1C(=O)N1CCC2(CC1)CC1(CO2)Nc2ccccc2-n2cccc21 (configuration not stated)	USP17 inh 38, USP8 inh 57
Oc1cc(OCCN2CCOCC2)ccc1-c1[nH]ncc1-c1ccc(Br)cc1	USP8 inh 76 (no result: USP17 inh)
CCC1CCCCN1Cc1nc2c(c(=O)n(C)c(=O)n2C)n1Cc1ccccc1Cl (configuration not stated)	none
NC(=O)c1ccc(NC(=O)c2cnn(Cc3ccccc3)c2)cc1	USP17 inh 38
Cc1ccc(N2CCN(S(=O)(=O)c3c(C)nc4sc(C)nn34)CC2)cc1	none
Cc1ccc(NC(=O)CSc2nnc(-c3ccncc3)o2)cc1	none
COc1ccc(CNC(=O)COc2ccccc2-c2nnc(-c3ccccc3)o2)cc1	none
O=C1CC(c2noc(-c3ccccn3)n2)CN1c1cccc(F)c1 (configuration not stated)	USP30 block 32
CN(C)C(=O)c1ccc(Nc2nc(-c3cccnc3)nc3ccccc23)cc1	USP17 inh 37
COc1c(C)c2c(c(O)c1C/C=C(\C)C(O)CC(=O)O)C(=O)OC2 (configuration not stated)	USP30 block 38
COc1cc2c(=O)n(CCCC(=O)NCC3CCCO3)c(=O)n(CC(=O)NC3CCCCC3)c2cc1OC (configuration not stated)	USP30 block 33
CCN1CCc2nc(-c3ccccc3)n(CC(=O)N3CCOc4ccc(C)cc43)c(=O)c2C1	USP8 inh 59
CNC(=O)NC(=O)CSc1nnc(-c2ccc(Cl)cc2)o1	USP17 inh 33
COc1ccc(-c2nnn(CC(=O)NCCc3ccccc3)n2)cc1OC	USP17 inh 47
Cc1ccccc1CNC(=O)CCn1cnc2c(-c3ccccc3)noc2c1=O	USP8 inh 37.9, USP30 block 42.9
COc1ccc(CCNC(=O)[C@H](C)NC(=O)c2cc3c([nH]c4ccccc43)c(C)n2)cc1	USP17 inh 33.9
COc1ccc(C(CC(=O)NCc2cccc(OC)c2)n2cccc2)cc1 (configuration not stated)	USP17 inh 37.7
CCOc1cc(CNc2ccc(N3CCOCC3)c(C(=O)O)c2)cc(Cl)c1OCc1ccccc1F	none
COc1ccccc1NCc1nc2sc(C)c(-c3ccccc3)c2c(=O)[nH]1	none
CC(C)N1CN=C2NC(c3ccc(N(C)C)cc3)n3c(nc4ccccc43)N2C1 (configuration not stated)	none
COc1ccc(CNC(=O)CN2C(=O)C(C)=C(c3ccc(C)cc3)S2(=O)=O)cc1	USP28 inh 58
CC(C)N1CCN(c2nnc(-c3nc(C4CC4)no3)c3ccccc23)CC1	none
Cc1ccc(C(=O)Nc2ccc(C)c(C)c2)c(C)c1	none
COc1ccccc1NC(=O)CCc1nc(-c2ccccc2)no1	none
COc1cc(-n2c(=O)c3ccccc3n(CC(=O)NCCc3ccccc3)c2=O)cc(OC)c1OC	USP30 block 35
c1ccc(-c2cnc([C@@H]3COCCN3Cc3csnn3)[nH]2)cc1	none
CC(=O)Nc1ccc(NC(=O)N[C@H]2C[C@H]3CN(C)c4ccccc4CN3C2)cc1	USP28 inh 31
O=C(Cc1cc(F)ccc1F)N1CCCC(c2nc(-c3ccncc3)cc(=O)[nH]2)C1 (configuration not stated)	none
O=C1Nc2cc3c(cc2Sc2ccccc21)OCCO3	USP17 inh 67, USP30 block 60
O=C(COC(=O)c1ccccc1NS(=O)(=O)c1ccc2c(c1)OCCO2)c1ccc([N+](=O)[O-])cc1	none
C=C(C)Cn1c(CNC(=O)Cc2ccccc2)nc2ccccc21	none
CCCCCCCc1cc(OC(=O)c2c(CCCCCCC)cc(O)cc2O[C@@H]2O[C@H](CO)[C@H](O)[C@H](O)[C@H]2O)cc(O)c1C(=O)O	USP10 inh 100.3, USP17 inh 101.8, USP28 inh 100.5, USP8 inh 99.0, USP30 block 107.9
Clc1ccc(-c2cnc(N3CCOCC3)nc2)cc1	USP30 block 44
Cn1c(=O)cc(C(=O)Nc2cc(C(F)(F)F)cc(C(F)(F)F)c2)[nH]c1=O	USP30 block 36
O=c1c2ccccc2nc(CSc2nc3ccc4[nH]snc4c3n2)n1-c1ccccc1	USP17 inh 51, USP28 inh 51, USP30 block 37
O=C(CC(NCc1ccco1)C(=O)O)Nc1cccc(Cl)c1Cl (configuration not stated)	USP30 block 32
CN(C)c1ccc(NC(=O)c2ccc(Cn3cc([N+](=O)[O-])cn3)cc2)cc1	USP8 inh 46
COc1ccccc1-n1c(CNC(=O)c2ccc(S(=O)(=O)N3CCOCC3)cc2)nnc1SCc1ccc(Br)cc1	USP30 block 36
CC(=O)c1c(C)oc2c1cc(OC(=O)c1ccccc1)c1ccccc12	none
Cn1cc(CCC(=O)N2C[C@@H](c3ccccc3F)[C@@]3(CCCC(=O)N3)C2)c2ccccc21	none
CC(Cc1ccco1)NC(=O)c1cccc(NC(=O)c2nnc(C3CC3)s2)c1 (configuration not stated)	USP17 inh 31.3
COc1cccc(NC(=O)Cc2sc(Nc3cc(C)cc(C)c3)nc2O)c1	USP17 inh 62.2
COc1ccc(-c2nnc(-c3ccc(-n4ccnc4)nc3)o2)cc1	none
O=[N+]([O-])c1ccc(NCC2COc3ccccc3O2)c(Cl)c1 (configuration not stated)	USP28 inh 72.5
CCCc1nnc(NC(=O)c2cc(-c3ccccc3O)n[nH]2)s1	USP10 inh 54
CNc1cc(C)nc(C2(C)CCCN2C(=O)c2cccc(C)n2)n1 (configuration not stated)	none
Cc1ccc(NC(=O)c2ccc(C)c(C)c2)cc1C	USP28 inh 40

Compound activity from PubChem BioAssay.
